# Assay outcomes: PubChem, National Center for Advancing Translational Sciences (NCATS)
# L3MBTL1 inh – inhibitors of human L3MBTL1; Q9Y468; AlphaScreen L3MBTL1–H3K9me1 peptide binding; Potency, µM (series often up to 57.1 µM), hits mostly inhibitors; hit rate 0.66% among 230,000; AID 485360; also: nearly all actives have a fitted effect of over 60% in size
#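 L3MBTL1 50 nM + b-AHA-H3(1-15)K9me1 75 nM, 30 min RT; compound added, 30 min RT; streptavidin donor/Ni-chelate acceptor beads 10 ug/mL each final, 30 min RT dark; AlphaScreen read.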
# BAZ2B block – inhibitors of human BAZ2B bromodomain | Q9UIF8 | AlphaScreen BAZ2B-H3K14Ac peptide displacement | Potency, µM (titrated, usually from 114 µM), usual class: inhibitors | hit rate 4.4% among 360,000; also: nearly all actives have a fitted effect of over 60% in size
# Target sequence (Q9UIF8 whole entry, looked up): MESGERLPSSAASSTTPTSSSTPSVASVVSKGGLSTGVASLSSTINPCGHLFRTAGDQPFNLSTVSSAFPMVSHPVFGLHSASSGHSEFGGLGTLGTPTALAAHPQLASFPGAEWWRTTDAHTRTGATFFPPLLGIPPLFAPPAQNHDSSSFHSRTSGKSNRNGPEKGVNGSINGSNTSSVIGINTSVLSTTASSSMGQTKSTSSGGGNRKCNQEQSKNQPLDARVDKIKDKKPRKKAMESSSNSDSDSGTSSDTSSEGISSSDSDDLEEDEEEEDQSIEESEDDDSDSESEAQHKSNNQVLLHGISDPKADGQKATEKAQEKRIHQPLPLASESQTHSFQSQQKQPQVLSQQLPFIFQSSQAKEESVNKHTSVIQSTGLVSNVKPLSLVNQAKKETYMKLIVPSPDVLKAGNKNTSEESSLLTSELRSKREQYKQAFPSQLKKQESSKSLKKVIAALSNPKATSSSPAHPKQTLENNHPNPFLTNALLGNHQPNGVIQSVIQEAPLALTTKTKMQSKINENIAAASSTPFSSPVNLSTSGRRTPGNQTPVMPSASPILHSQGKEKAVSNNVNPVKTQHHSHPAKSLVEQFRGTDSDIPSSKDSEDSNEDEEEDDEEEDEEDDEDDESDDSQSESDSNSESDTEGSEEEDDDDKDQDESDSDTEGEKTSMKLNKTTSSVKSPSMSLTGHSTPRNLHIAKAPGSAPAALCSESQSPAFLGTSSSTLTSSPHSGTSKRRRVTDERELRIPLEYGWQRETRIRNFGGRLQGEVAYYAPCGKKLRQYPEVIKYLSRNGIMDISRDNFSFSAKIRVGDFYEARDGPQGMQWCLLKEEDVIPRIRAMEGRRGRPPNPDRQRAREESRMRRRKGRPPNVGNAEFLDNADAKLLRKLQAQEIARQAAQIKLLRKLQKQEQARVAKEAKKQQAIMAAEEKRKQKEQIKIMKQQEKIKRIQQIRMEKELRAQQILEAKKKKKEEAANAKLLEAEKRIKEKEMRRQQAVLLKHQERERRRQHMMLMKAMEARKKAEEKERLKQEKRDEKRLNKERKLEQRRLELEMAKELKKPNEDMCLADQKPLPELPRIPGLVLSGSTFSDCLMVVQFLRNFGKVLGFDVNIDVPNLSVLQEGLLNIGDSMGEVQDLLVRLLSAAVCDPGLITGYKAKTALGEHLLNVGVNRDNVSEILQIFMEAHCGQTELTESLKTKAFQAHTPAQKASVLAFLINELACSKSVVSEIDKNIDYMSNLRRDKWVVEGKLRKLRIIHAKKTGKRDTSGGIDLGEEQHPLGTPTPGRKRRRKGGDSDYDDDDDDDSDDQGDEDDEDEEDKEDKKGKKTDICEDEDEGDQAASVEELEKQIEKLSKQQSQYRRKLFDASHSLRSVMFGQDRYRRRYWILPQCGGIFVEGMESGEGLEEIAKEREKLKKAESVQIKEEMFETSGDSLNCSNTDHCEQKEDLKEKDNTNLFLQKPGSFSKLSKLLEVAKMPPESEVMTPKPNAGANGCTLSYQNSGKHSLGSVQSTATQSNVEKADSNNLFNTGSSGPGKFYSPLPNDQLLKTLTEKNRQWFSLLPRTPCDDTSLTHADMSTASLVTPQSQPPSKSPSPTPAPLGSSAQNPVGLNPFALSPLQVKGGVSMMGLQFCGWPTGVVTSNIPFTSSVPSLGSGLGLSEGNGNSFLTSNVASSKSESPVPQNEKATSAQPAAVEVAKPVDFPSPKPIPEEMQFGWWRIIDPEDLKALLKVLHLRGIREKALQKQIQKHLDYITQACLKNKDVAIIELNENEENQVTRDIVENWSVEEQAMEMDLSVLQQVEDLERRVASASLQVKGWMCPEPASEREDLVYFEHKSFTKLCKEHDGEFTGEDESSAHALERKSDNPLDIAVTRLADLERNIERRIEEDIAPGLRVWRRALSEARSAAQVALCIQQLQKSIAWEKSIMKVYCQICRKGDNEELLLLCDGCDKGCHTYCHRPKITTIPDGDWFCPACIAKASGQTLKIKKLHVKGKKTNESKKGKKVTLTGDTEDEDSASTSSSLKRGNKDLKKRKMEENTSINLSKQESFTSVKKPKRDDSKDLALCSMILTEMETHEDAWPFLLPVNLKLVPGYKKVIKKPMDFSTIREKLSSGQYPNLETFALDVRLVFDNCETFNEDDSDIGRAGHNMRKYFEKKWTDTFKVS
#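 AlphaScreen displacement of biotin-H3(5-23)K14Ac peptide (50 nM final) from BAZ2B (50 nM final) in PBS pH 7.4, 0.01% Tween-20; complex preformed 30 min RT, then compounds (top 110 uM) 30 min RT, beads 20 min dark.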
# JMJD2A Tudor – JMJD2A Tudor domain (human) inhibition; O75164; Potency, µM (highest dose often 114 µM), hits mostly inhibitors; AID 504339; hit rate 4.4% among 390,000; AlphaScreen JMJD2A-Tudor / H3K4me3 peptide binding; also: nearly all actives have a fitted effect of over 50% in size
# Sfp PPTase inh – Sfp phosphopantetheinyl transferase inhibition; Potency, µM, most hits filed as inhibitors; AID 1490; Biochemical Sfp PPTase activity, qHTS; Q9F4F7; hit rate 3.5% among 310,000;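 also: the enzyme is Sfp with the accession as filed and its product quenches rhodamine fluorescence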
#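 Buffer: 50 mM Hepes-Na pH 7.6, 10 mM MgCl2, 0.01% Nonidet P-40, 0.01% BSA. Enzyme 15 nM, pre-exposed to compound 15 min; substrates then added and fluorescence change tracked over 30 min.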
# HP1b chromo inh – blocks HP1-beta chromodomain binding to methylated histone tails. P83916. AlphaScreen HP1-beta / biotin-H3K9me3 peptide binding. Potency, µM (doses to about 114 µM), most hits filed as inhibitors. hit rate 0.56% among 390,000. AID 540317; also: nearly all actives have a fitted effect of over 70% in size
#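 Compound inhibition of the preformed complex between 50 nM HP1-beta and 50 nM biotinylated H3K9me3 peptide was read by AlphaScreen. Buffer was PBS pH 7.4 with 0.01% Tween-20. Incubations ran 30 min at room temperature, with 10 ug/mL donor/acceptor beads.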
# G9a block – inhibitors of human histone lysine methyltransferase G9a | AID 504332 | G9a H3K9 monomethylation, AlphaScreen, 2 h | Q96KQ7 | Potency, µM (top dose mostly 102 µM), actives largely listed as inhibitors | hit rate 8.8% among 350,000; also: nearly all actives have a fitted effect of over 75% in size
#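 AlphaScreen detection with an anti-monomethyl H3K9 antibody quantified product after a 2 h room-temperature reaction containing 500 nM biotinylated H3K9 peptide, 20 µM SAM and 20 nM enzyme, which had been preincubated 15 min with compound.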
# A number is an active result; n = inactive; u = inconclusive; x = no result shown; ! = repeats disagree; [ ] = remark or other dose. Shown are actives, neighbours in structure and some others; about 12% of the full set was active somewhere. Calls follow the shape of the dose curve; as a rule, active = well fitted curve in the direction sought with a large enough effect; inconclusive = small, poorly fitted or top-dose-only effect, or another doubt; inactive = no such curve, though single readings can be large; an effect the other way counts as inactive or inconclusive.
SMILES,L3MBTL1 inh,BAZ2B block,JMJD2A Tudor,Sfp PPTase inh,HP1b chromo inh,G9a block
CCN1CCN(C(=O)c2ccc3c(c2)c(C)c(C)n3Cc2ccccc2)CC1,x,u,u,n,u,35µM
CC(Sc1nnc(NC2CCCCC2)s1)C(=O)Nc1ccc2c(c1)C(=O)c1ccccc1C2=O (configuration not stated),n,n,u,n,n,3.5µM
C[C@@H]1CC[C@]2(O[C@H](CCO)C[C@H](O)[C@H]2O)O1,x,x,n,x,n,x
O=C(CSc1nc(=O)n2ccccc2n1)OCc1ccccc1,n,n,n,x,n,n[0.501 µM]
CCN1CCN(c2ccc(S(=O)(=O)N3CCOCC3)cc2NC(=O)c2ccc(C)cc2C)CC1,n,u,n,x,n,u
CCCOc1ccccc1C(=O)Nc1ccc(S(=O)(=O)N2CCN(C)CC2)cc1,n,n,n,n,n,n
O=C(O)CNc1cccc(-c2nn3c(=O)cc(N4CCNCC4)nc3s2)c1,x,x,n,x,x,x
CCOc1ccc(-n2c(=O)c3sc4ccccc4c3n(Cc3cccc(C)c3)c2=O)cc1,x,n,u,x,n,n
Clc1ccc(C=NN2CCCCCC2)c(Cl)c1,x,x,u,x,n,x
CCOc1ccc2nc(NC(=O)CN3CCOCC3)sc2c1,x,n,n,n,n,n
Cc1ccc2cc(C=C(C#N)C#N)c(N3CCCCC3)nc2c1,n,u,u,n,u,45µM
COC(=O)c1cc(Cl)c(NC(=O)c2ccc(C(C)(C)C)cc2)cc1OC,n,n,n,14.1µM,n,n
COc1cc(C2C(C(=O)c3ccco3)=C(O)C(=O)N2Cc2cccnc2)cc(OC)c1OC (configuration not stated),n,n,89µM,n,n,x
CCc1cccc(OCCCCNCCCOC)c1,n,u,6.3µM,u,u,13µM
CN1CCc2c(sc3nc(NN)n(Cc4ccccc4)c(=O)c23)C1,n,u,u,n,n,45µM
CCOC(=O)Cc1csc(SCC(=O)NC2CCC(C)CC2)n1 (configuration not stated),n,n,n,x,n,n[0.501 µM]
O=c1cc[nH]c2c1ccc1cccnc12,n,56.2µM,n,x,n,u
OC(CNCCC1C=Nc2ccccc21)Cn1c2ccc(Cl)cc2c2cc(Cl)ccc21 (configuration not stated),n,40µM,40µM,11µM,u,u
CCOc1ccc(N2C(=O)CC(Sc3n[nH]c(-c4ccccc4)n3)C2=O)cc1 (configuration not stated),n,n,4.5µM,u,u,n[0.501 µM]
CN(C)c1ccc(NC(=O)c2ccc(N3CCOCC3)nc2)cc1,x,u,u,u,n,7.9µM
Cc1ccc(C)c(-n2c(Cc3cccs3)n[nH]c2=S)c1,n,n,10µM,n,n,1.6µM
CCCOc1ccc(CNCCCOCC)cc1OC,x,n,0.79µM,n,u,n
CCOC(=O)C1=C(O)/C(=C/c2cn(CC(=O)N3CCCC3)c3ccccc23)SC1=Nc1ccccc1,n,n,n,32µM,n,n
CC(=O)c1ccc(OCCOc2ccc([N+](=O)[O-])cc2)cc1,n,n,n,n,n,n
Nc1ccc2nn(-c3ccc(F)cc3)nc2c1,x,n,n,n,n,n
SMILES,L3MBTL1 inh,BAZ2B block,JMJD2A Tudor,Sfp PPTase inh,HP1b chromo inh,G9a block
CC(C)c1nnc(NC(=O)c2nc(SCc3ccc(F)cc3)ncc2Cl)s1,x,n,n,x,n,n
CS(=O)(=O)c1ccc(C(=O)N(Cc2ccccc2)c2ccccc2)cc1,x,n,n,n,n,45µM
OC1CCCN(CC(O)c2ccccc2)C1 (configuration not stated),x,50µM,40µM,u,n,3.2µM
CCCNC(=S)N1CCN(Cc2ccc3c(c2)OCO3)CC1,n,u,28µM,n,u,20µM
COc1cc(C(=O)OCC(=O)N2CCC(Cc3ccccc3)CC2)cc(OC)c1OC,n,n,n,x,n,8.9µM
COc1ccccc1N1CCN(C(=O)c2c3c(nc4ccccc24)C(=O)N(C2CCCCC2)C3)CC1,x,n,n,x,n,n
Cc1ccccc1NC(=O)Cc1nc(COC(=O)CC(C)c2ccccc2)cs1 (configuration not stated),n,n,n,x,n,n
Cc1ccc(CN(Cc2ccco2)C(=S)NCC(=O)NC2CC2)cc1,x,n,n,50.1µM,n,17.8µM
CN(C)c1ccc(-c2ccc3ncnc(-n4ccnc4)c3c2)cc1,x,x,x,n,x,n[0.501 µM]
CC1=Nn2c(nnc2-c2ccccc2F)SC1,x,n,n,n,n,n[12.7 µM]
Cc1cc(NC(=O)CSCC(=O)Nc2nc3ccccc3[nH]2)no1,n,n,n,x,n,n[0.501 µM]
Cc1ccc2c(CSc3nncn3C)cc(=O)oc2c1C,n,x,n,n,n,n
Cc1cc(C)n2cc(CSCC(=O)O)nc2n1,n,u,n,n,n,45µM
Cc1c(Cl)cnc(NC(=O)COC(=O)c2ccc3ncsc3c2)c1Cl,u,50µM,u,n,n,u
O=C(O)c1ccc(S(=O)(=O)c2ccc3c(c2)C(=O)N(NC(=O)c2ccncc2)C3=O)cc1,x,n,n,n,n,50.1µM
COc1cc(/C=C(/C#N)C(=O)Nc2ccccc2)c(Br)cc1OCc1ccc(C(=O)O)cc1,x,u,u,n,n,u
NC1CCN(c2c(F)cc3c(=O)c(C(=O)O)cn(C4CC4)c3c2Cl)C1 (configuration not stated),n,u,n,n,n,71µM
O=C(NC1CCCC1)c1sc(=S)n2c1[nH]c(=O)c1ccccc12,n,u,89µM,n,n,u
COCCNc1ncncc1-c1ccccc1OC,x,x,x,n,x,n[0.501 µM]
COc1c(N2CCNC(C)C2)c(F)cc2c(=O)c(C(=O)O)cn(C3CC3)c12 (configuration not stated),x,x,x,n,x,x
CCc1ccc2[nH]c(C(=O)Nc3ccc4c(c3)OCO4)cc2c1,n,n,u,n,n,22.4µM
Cc1ccc(C(=O)Nc2cccc(C(F)(F)F)c2)cc1NC(=O)c1csc(-c2ccncc2)n1,x,n,n,20µM,n,n
O=C1Nc2ccccc2SC(c2ccccc2)C1O (configuration not stated),x,39.8µM,56.2µM,n,n,10µM
CS(=O)(=O)N(CC(=O)NCc1ccco1)Cc1ccc(Cl)cc1,n[11.4 µM],n,n,28µM,n,u
COc1ccc(NCc2cccn2-c2nnc(N3CCCCC3)s2)cc1OC,x,n,u,x,u,u
O=C(Nc1cc(Cl)cc(Cl)c1)c1ccc(F)c(S(=O)(=O)N2CCCCCC2)c1,x,n,n,x,n,n
COc1ccc(-c2nc(CSCC(=O)N3CCN(c4cccc(C)c4)C(C)C3)c(C)o2)cc1OC (configuration not stated),n,45µM,56µM,n,n,45µM
